GALK inhibitor – qHTS Assay for Inhibitors of Human Galactokinase (GALK); Purified GALK, Kinase-Glo residual ATP luminescence; Potency, µM (highest dose often 57.5 µM), for inactives: top-dose activity change, negative = inhibition, usual class: inhibitors; actives 0.007% (n = 270,000); AID 1868, 2009
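Galactose (100 uM) and ATP (35 uM) were turned over by 5 nM GALK for 1 h at RT. Kinase-Glo Plus then converted the remaining ATP into a luminescent signal.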
TrxR1 substrate – qHTS Assay for Substrates of Mammalian Selenoprotein Thioredoxin Reductase 1 (TrxR1): qHTS | actives 0.01% (n = 390,000) | Thioredoxin reductase 1, cytoplasmic (Rattus norvegicus), O89049 | purified TrxR1 substrate turnover, NADPH consumption readout | Potency, µM (top dose mostly 114 µM), for the others: at the highest dose activity change, negative = substrate turnover | AID 588456, 2011; also: nearly all actives have a fitted effect of over 50% in size
Target sequence (O89049 whole entry, looked up): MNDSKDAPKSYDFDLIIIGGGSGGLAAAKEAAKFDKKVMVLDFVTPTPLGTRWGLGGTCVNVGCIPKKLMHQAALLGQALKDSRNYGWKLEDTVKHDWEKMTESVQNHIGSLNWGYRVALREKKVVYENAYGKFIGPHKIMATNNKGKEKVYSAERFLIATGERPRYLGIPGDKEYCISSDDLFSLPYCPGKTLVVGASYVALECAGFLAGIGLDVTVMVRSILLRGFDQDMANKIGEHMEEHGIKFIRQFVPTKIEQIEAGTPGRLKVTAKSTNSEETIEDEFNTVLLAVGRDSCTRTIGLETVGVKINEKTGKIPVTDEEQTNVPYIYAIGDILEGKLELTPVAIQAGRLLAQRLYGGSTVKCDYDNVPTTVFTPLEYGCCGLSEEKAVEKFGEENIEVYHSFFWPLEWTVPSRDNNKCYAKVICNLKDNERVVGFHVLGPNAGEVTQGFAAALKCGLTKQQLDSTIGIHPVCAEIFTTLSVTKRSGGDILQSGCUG
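Rat TrxR1, dispensed at 90 nM, was prereduced with 400 uM NADPH (final) for 5 min at ~22 deg C, then incubated with compound 15 min before 400 uM selenite. A first-read NADPH fluorescence drop versus no-compound background flagged substrates.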
Apoferritin bind – qHTS Assay for Identification of Novel General Anesthetics; apoferritin/1-aminoanthracene competitive binding, fluorescence; AID 485281, 2010; Ferritin light chain (Equus caballus), P02791; Potency, µM (highest dose often 77.5 µM), without a hit: top-dose activity change, negative = displacement, actives largely listed as inhibitors; actives 0.074% (n = 350,000); also: nearly all actives have a fitted effect of over 20% in size
Target sequence (P02791 2-175 limits assumed): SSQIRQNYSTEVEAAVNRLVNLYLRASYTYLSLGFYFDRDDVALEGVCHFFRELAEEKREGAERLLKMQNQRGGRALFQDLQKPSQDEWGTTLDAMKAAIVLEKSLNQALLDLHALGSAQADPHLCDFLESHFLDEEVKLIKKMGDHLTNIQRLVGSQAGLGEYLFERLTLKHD
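Probe: 1-aminoanthracene (50% saturated, PBS). Protein: horse-spleen apoferritin, 10 uM. Incubation: 10 min, room temperature. Detection: 380 nm excitation, 535 nm emission. Analysis: normalized response, four-parameter Hill.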
PKM2 activator – qHTS Assay for Activators of Human Muscle isoform 2 Pyruvate Kinase; Pyruvate kinase PKM (Homo sapiens), P14618; purified PKM2, Kinase-Glo ATP luminescence, activation; response scale: 0% is enzyme alone, no compound; Potency, µM (doses to about 57.5 µM), for inactives: top-dose activation, usual class: activators; actives 0.34% (n = 260,000); also: nearly all actives have a fitted effect of over 55% in size
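Kinase-Glo luminescence reports ATP generated from ADP (0.1 mM) and PEP (0.5 mM) by purified hPK-M2 after 1 h at room temperature, pH 7.2 imidazole buffer; intermediate enzyme activity allows detecting inhibitors and activators.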
rTrxR1 inhibitor – qHTS Assay for Inhibitors of Mammalian Selenoprotein Thioredoxin Reductase 1 (TrxR1): qHTS | actives 1% (n = 390,000) | recombinant rTrxR1, NADPH fluorescence consumption, selenite substrate | Potency, µM (titrated, usually from 114 µM), without a hit: at the top dose activity change, negative = inhibition, hits mostly inhibitors | Thioredoxin reductase 1, cytoplasmic (Rattus norvegicus), O89049; also: nearly all actives have a fitted effect of over 65% in size
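Rat TrxR1 (90 nM in the dispensed reagent) was pre-reduced with 400 uM NADPH for 5 min at room temperature, then incubated with compound for 15 min. After 400 uM selenite was added, NADPH fluorescence (Ex 340/Em 450 nm) was followed for 8 min.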
IDH1 R132H inh – qHTS for Inhibitors of mutant isocitrate dehydrogenase 1 (IDH1): qHTS; Isocitrate dehydrogenase [NADP] cytoplasmic (Homo sapiens), O75874; IDH1-R132H enzyme, NADPH consumption, diaphorase/resazurin fluorescence; Potency, µM (titrated, usually from 76.6 µM), for inactives: at the top dose activity change, negative = inhibition, actives largely listed as inhibitors; actives 0.093% (n = 390,000); AID 602179, 2012; also: nearly all actives have a fitted effect of over 65% in size
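IDH1-R132H (0.5 ug/mL) preincubated 30 min with compound, then NADPH (0.016 mM) and alpha-KG (2 mM) added; 80 min at RT, pH 7.5. Remaining NADPH coupled via diaphorase/resazurin to fluorescence (540/590 nm); concentration-response curves normalized to no-enzyme control.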
Active calls of the source: *; ? = inconclusive; . = not tested or not shown; [ ] = remark or other dose. An excerpt weighted towards active compounds, which were near 1.3% of everything screened. Calls follow the shape of the dose curve; as a rule, active = well fitted curve in the direction sought with a large enough effect; inconclusive = small, poorly fitted or top-dose-only effect, or another doubt; inactive = no such curve, though single readings can be large; an effect the other way counts as inactive or inconclusive. % is scaled to controls: 0 for no effect and ±100 for the full control effect; potency is read from the fitted curve at half-maximal effect.

SMILES	GALK inhibitor	TrxR1 substrate	Apoferritin bind	PKM2 activator	rTrxR1 inhibitor	IDH1 R132H inh
Cc1ccc(S(=O)(=O)c2nnn3c2nc(NC2CCCCC2)c2sccc23)cc1C	.	32%	-4%	.	30%	.
O=C(O)c1cc(Cl)c2c(c1)[C@@H]1C=CC[C@@H]1[C@H](c1ccc(S(=O)(=O)N3CCOCC3)cc1)N2	2%	-7%	-8%	?	2.2µM*	4%
Cc1cc(O)c(CN(C)C)c2c1C(=O)/C(=C/c1ccco1)O2	.	-12%	149%	.	56µM*	5%
CC(C)N(Cc1ccccc1)c1ncnc2c1nnn2C	.	-1%[57.1 µM]	0%	.	18%[57.1 µM]	-16%
COc1ccc(-c2noc(Cn3c(=O)c4ccccc4n(CC(=O)Nc4cccc(OC)c4)c3=O)n2)cc1	.	0%	-11%	.	20%	0%
CCOC(=O)c1c(NC(=O)c2cc(-c3cccc(OC)c3)on2)sc2c1CCCC2	.	4%	3%	.	8%	-5%
Cc1cccn2c3c(c(=O)nc12)C(c1ccc(F)cc1)CC(=O)N3 (configuration not stated)	.	13%[57.1 µM]	53%	.	59%[57.1 µM]	51%
Cc1cccc(OCCCn2ccnc2)c1	3%	4%[57.1 µM]	8%	-5%	12%[57.1 µM]	0%
CC(C)(C)c1ccc(-n2nc(C#N)c(Cl)cc2=O)cc1	-11%	4%[57.1 µM]	?	-6%	16µM*	-6%
O=C(CSc1nnc(-c2ccncc2)n1Cc1ccco1)c1ccc(Cl)cc1	-2%	8%	4%	13%	32µM*	2%
COc1cc(/C=C/C(=O)c2ccccc2O)cc(OC)c1OC	-5%	-10%	?	6%	50µM*	-6%
CC(C)(Sc1cc(C(C)(C)C)c(O)c(C(C)(C)C)c1)Sc1cc(C(C)(C)C)c(O)c(C(C)(C)C)c1	7%	-12%	1%	7%	7%	24%
Cc1cccc(NC(=O)C2CCCN(S(=O)(=O)c3ccc(Br)s3)C2)c1 (configuration not stated)	.	-6%	-12%	.	10%	-4%
COc1ccc(COC(=O)NC2CCN(S(=O)(=O)c3ccc(OC)cc3)CC2)cc1	0%	-7%	24%	20µM*	-2%	2%
Cc1sc(C(C2C(=O)CC(C)(C)CC2=O)C2C(=O)CC(C)(C)CC2=O)cc1[N+](=O)[O-]	-2%	-7%	-22%	18µM*	2µM*	-2%
CC(C)c1ccc(CNCCSc2nnnn2C)cc1	.	-7%[11.4 µM]	-8%	.	14%	14%
CCCCn1c(N)c(C(=S)NC(=O)CC(C)C)c(=O)n(C)c1=O	1%	5%	-3%	2%	56µM*	12%
O=C(COC(=O)c1ccc([N+](=O)[O-])o1)Nc1ccc2c(c1)OCO2	.	5%[57.1 µM]	.	.	18µM*	4%
CCCCCC1CC(CC(=O)Nc2ccc([N+](=O)[O-])cc2)C(=O)O1 (configuration not stated)	1%	-10%	16µM*	-18%	15%	4%
CCCN(CCC)C(=O)CC(c1ccc(F)cc1)c1ccco1 (configuration not stated)	0%	0%	?	7%	35µM*	11%
O=S(=O)(NC(=S)NC1CCCCC1)c1ccc(Cl)cc1	1%	2%	-14%	-1%	2.8µM*	-1%
NC(N)=NS(=O)(=O)c1ccc(NC(=S)NC(=O)c2ccccc2)cc1	.	-11%	-7%	-1%	50µM*	1%
COc1ccc(C2C=C(c3cccc(OC)c3)Nc3c(C(=O)Nc4ccccc4)cnn32)cc1 (configuration not stated)	.	18%	-6%	.	33%	-11%
COc1ccc(C2C(=O)N(C3CCCCCC3)CC(=O)N2CCc2ccc(OC)c(OC)c2)cc1 (configuration not stated)	.	0%[57.1 µM]	-10%	.	10%[57.1 µM]	15%
O=C1S/C(=C\c2ccc(O)c([N+](=O)[O-])c2)C(=O)N1c1ccccc1Cl	3%	-12%	13µM*	7%	-1%	-3%
SMILES	GALK inhibitor	TrxR1 substrate	Apoferritin bind	PKM2 activator	rTrxR1 inhibitor	IDH1 R132H inh
CCN(C(=O)c1cc2c(=O)[nH]c3ccc(C)cc3c2s1)c1ccc(F)cc1	-2%	1%[57.1 µM]	-8%	0%	23%[57.1 µM]	-6%
C/C=C\C=C\C(=O)N1CC2(CC(c3cccc(NC(=O)CC(c4ccccc4)c4ccccc4)c3)=NO2)C[C@H]1C(N)=O (some centres not stated)	4%	3%[57.1 µM]	-9%	?	?	-6%
Cc1ccc(-c2ccc(C(=O)NCc3ccc(Cl)cc3)o2)c2ccccc12	.	12%	?	28%	32µM*	-1%[38.3 µM]
Cc1ccc(C(=O)c2c3ccc([N+](=O)[O-])cc3[n+]([O-])n2CCCN)cc1	.	2%	.	.	56µM*	16%
N#Cc1ccc(NC(=O)COC(=O)CNC(=O)C2CCCCC2)cc1	2%	2%	8.9µM*	6%	4%	1%
BrC(=C\c1ccccc1)/C=N/Nc1ccc2nncn2n1	.	-10%	-12%	-5%	18µM*	0%
COc1cc(N(C)C)ccc1/C=C1\C=Cc2ccccc21	.	-8%	.	.	-13%	.
O=C(/C=C/c1ccc(O)cc1)c1ccccc1	6%	-9%	-4%	-35%	-13%	-5%
CCOC(=O)CSC(=S)NC(=O)c1ccc(OC)cc1	0%	-2%	0%	-2%	22µM*	-2%
CCOc1ccc(/C=C/c2ccc3ccccc3n2)cc1OCC	.	-8%	.	.	-15%	.
Cn1nc(-c2ccc(OCC(=O)Nc3cccc(C(F)(F)F)c3)cc2)c2ccccc2c1=O	.	12%	-17%	.	14%	-10%
N#CC(C#N)=C1C=CC=CN1/C(=C\c1ccco1)C(=O)c1ccccc1	1%	-15%	-21%	18%	1.6µM*	6%
O=C(Nc1ccc(F)cc1)c1nc(S(=O)(=O)Cc2ccccc2)ncc1Cl	4%	1%	?	.	3.5µM*	6%
O=C(c1ccco1)N1CCN(CC(=O)N2CCCc3c2c(=O)oc2ccc(O)cc32)CC1	0%	-9%[57.1 µM]	6%	-3%	16µM*	3%

High-throughput results from PubChem BioAssay.
